Results taken from PubChem BioAssay.
Calls of active or inactive are those of the source. Unless noted, no rule for the calls is given here.

How the values were obtained:
[1] = test system: Wnt5a (protein binding on small-molecule microarray); assay: small molecules binding Wnt5a protein – biophysical, small-molecule microarray, 635/667 nm fluorescence, primary screen (AID 1142); details: 635 nm fluorescence, higher = more signal;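 also: fluorescence read at 667 nm with signal to noise per printed feature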
[2] = ATP-based viability of Huh7 replicon cells – cell-based, CellTiter-Glo luminescence, basal, 48 h, cytotoxicity control for HCV replication inhibitor project, primary screen (AID 1143); details: higher = more signal, called active from +8 up or from −8 down;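 also: Huh7 hepatoma cells carrying a hepatitis C replication reporter with no stimulus; test concentration not given here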
[3] = Pseudomonas biofilm growth suppression – PAO1 strain, BacTiter-Glo luminescence, LB-PBS, primary screen (AID 1144); details: P. aeruginosa PAO1 biofilm, 12 h, higher = more signal
[4] = basal CRE-LacZ reporter activity in PC12 – cell-based, unstimulated, primary screen (AID 1145); details: no forskolin, luminescence, 4.5 h, higher = more signal, called active from +8 up or from −8 down
[5] = forskolin-driven CRE-LacZ activity in PC12 – cell-based, CRE-LacZ reporter, forskolin-stimulated, primary screen (AID 1146); details: luminescence, 4.5 h, higher = more signal, called active from +8 up or from −8 down;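 also: PC12 cells with 6xCRE LacZ reporter stimulated by forskolin 10 µM; beta-galactosidase reporter signal reflecting CREB driven transcription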
[6] = molecular target: Streptavidin (Streptomyces avidinii) (UniProt P22629); assay: compounds binding control protein streptavidin – biophysical, small-molecule microarray, 635/667 nm fluorescence, artefact control for SMM compound annotation, primary screen (AID 1147); details: higher = more signal;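 also: signal reflects streptavidin binding to arrayed compounds as a control protein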
[7] = probe aInhba binding on compound microarray – biochemical, small-molecule microarray, 635/667 nm fluorescence, primary screen (AID 1148); details: higher = more signal;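 also: score merges 667nm spot fluorescence with signal-to-noise for antibody binding to printed compounds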
Torsin-1A (Homo sapiens) [8] = molecular target: Torsin-1A (Homo sapiens) (UniProt O14656); assay: TOR1A wild-type binding on microarray – cell lysate, small-molecule microarray, lysate, 635/667 nm, primary screen (AID 1149); details: COS7 hTOR1A-WT lysate, 635 nm fluorescence, higher = more signal
Torsin-1A (Homo sapiens) [9] = molecular target: Torsin-1A (Homo sapiens) (UniProt O14656); assay: torsin A mutant lysate binding on microarrays – cell lysate, small-molecule microarray, COS7 lysate, 635/667 nm fluorescence, primary screen (AID 1150); details: COS7 hTOR1A mutant lysate, 635 nm fluorescence, higher = more signal;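 also: score pools 667 nm emission and signal to noise measuring lysate protein binding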
[10] = test system: Sonic hedgehog protein (Shh); assay: Sonic hedgehog microarray binding compounds – biochemical, small-molecule microarray, 635/667 nm fluorescence, primary screen (AID 1151); details: 635 nm fluorescence, higher = more signal;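 also: Shh protein binding to compounds spotted on small-molecule microarray slides; score combines spot fluorescence intensity with signal-to-noise across triplicate slides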
[11] = optical density shifts of acrAB sulA E. coli – strain DRC41, OD650, 48 h, E. coli filamentation inducer project, primary screen (AID 1152); details: higher = more signal, called active from +8 up or from −8 down;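 also: E. coli MC1000 strain DRC41 lacking acrAB efflux pump and sulA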
[12] = probe aLefty1 binding on compound microarray – biochemical, small-molecule microarray, 635/667 nm fluorescence, primary screen (AID 1153); details: higher = more signal;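 also: score merges spot fluorescence with signal-to-noise ratio from the scanned slide images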
[13] = plasmodial surface anion channel blockers, osmotic lysis – cell-based, P. falciparum Indochina, OD700, 1 h, primary screen (AID 1154); details: P. falciparum Indochina infected RBC osmotic lysis, higher = more signal, called active from +8 up or from −8 down
[14] = plasmodial surface anion channel blockers, osmotic lysis – cell-based, P. falciparum Indochina, OD700, 2 h, primary screen (AID 1155);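 also: lysis reports solute entry through the parasite surface anion channel PSAC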; details: P. falciparum Indochina infected erythrocytes, higher = more signal, called active from +8 up or from −8 down
[15] = changes in parasitized red cell lysis, either direction – P. falciparum Indochina, OD700, 3 h, PSAC antagonist project, primary screen (AID 1156); details: P. falciparum-infected erythrocytes, osmotic lysis, higher = more signal, called active from +8 up or from −8 down
[16] = plasmodial surface anion channel blockers, osmotic lysis – cell-based, P. falciparum Indochina, OD700, 18 h, primary screen (AID 1157); details: P. falciparum Indochina infected erythrocytes, osmotic lysis OD700, 18 h; higher = more signal, called active from +8 up or from −8 down
[17] = S6 kinase pathway phospho-S6 level changes – cell-based, A549, cytoblot, luminescence, serum-stimulated, primary screen (AID 1158); details: 5 h, higher = more signal;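 also: serum-stimulated A549 lung adenocarcinoma cells; signal is phosphorylated S6 detected by cytoblot immunostaining with HRP secondary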
[18] = molecular target: NADPH oxidase 2 (Homo sapiens) (UniProt P04839); assay: compounds shifting NOX2 Amplex Red fluorescence – cell-based, HEK293-NOX2, PMA-stimulated, NOX inhibitor project, primary screen (AID 1159); details: 45 min, higher = more signal, called active from +8 up or from −8 down; also: test concentration not given here
[19] = molecular target: NADPH oxidase 4 (Homo sapiens) (UniProt Q9NPH5); assay: compounds shifting NOX4 Amplex Red fluorescence – cell-based, HEK293-NOX4, tetracycline-induced, NOX inhibitor project, primary screen (AID 1160); details: HEK293-NOX4, Amplex Red H2O2 fluorescence, 45 min; higher = more signal, called active from +8 up or from −8 down
[20] = molecular target: NADPH oxidase 5 (Homo sapiens) (UniProt Q96PH1); assay: compounds shifting NOX5 Amplex Red fluorescence – cell-based, HEK293-NOX5, NOX inhibitor project, primary screen (AID 1161); details: HEK293-NOX5, ionomycin, 45 min, higher = more signal
Chain of NADPH oxidase 5 (Homo sapiens) (Q96PH1 whole entry, looked up): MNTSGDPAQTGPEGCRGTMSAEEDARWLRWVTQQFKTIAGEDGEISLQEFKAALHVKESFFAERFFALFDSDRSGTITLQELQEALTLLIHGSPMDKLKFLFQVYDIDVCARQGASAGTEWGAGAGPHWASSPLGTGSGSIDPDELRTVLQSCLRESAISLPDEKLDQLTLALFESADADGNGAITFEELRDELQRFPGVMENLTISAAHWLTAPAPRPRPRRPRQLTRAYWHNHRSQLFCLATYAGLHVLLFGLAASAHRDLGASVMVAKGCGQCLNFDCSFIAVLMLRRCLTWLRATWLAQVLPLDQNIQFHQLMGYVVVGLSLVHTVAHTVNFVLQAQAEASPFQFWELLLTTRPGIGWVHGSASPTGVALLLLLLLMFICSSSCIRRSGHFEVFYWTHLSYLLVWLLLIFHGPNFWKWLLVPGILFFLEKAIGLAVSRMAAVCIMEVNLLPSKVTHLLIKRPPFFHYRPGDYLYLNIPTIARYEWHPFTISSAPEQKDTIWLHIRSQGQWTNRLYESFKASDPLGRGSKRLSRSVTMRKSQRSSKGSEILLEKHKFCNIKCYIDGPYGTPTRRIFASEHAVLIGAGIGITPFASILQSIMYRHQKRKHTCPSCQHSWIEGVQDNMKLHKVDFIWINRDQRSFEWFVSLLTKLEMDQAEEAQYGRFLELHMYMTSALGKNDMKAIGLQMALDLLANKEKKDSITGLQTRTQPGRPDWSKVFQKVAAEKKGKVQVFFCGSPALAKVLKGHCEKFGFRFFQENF

Chain of NADPH oxidase 2 (Homo sapiens) (P04839 whole entry, looked up): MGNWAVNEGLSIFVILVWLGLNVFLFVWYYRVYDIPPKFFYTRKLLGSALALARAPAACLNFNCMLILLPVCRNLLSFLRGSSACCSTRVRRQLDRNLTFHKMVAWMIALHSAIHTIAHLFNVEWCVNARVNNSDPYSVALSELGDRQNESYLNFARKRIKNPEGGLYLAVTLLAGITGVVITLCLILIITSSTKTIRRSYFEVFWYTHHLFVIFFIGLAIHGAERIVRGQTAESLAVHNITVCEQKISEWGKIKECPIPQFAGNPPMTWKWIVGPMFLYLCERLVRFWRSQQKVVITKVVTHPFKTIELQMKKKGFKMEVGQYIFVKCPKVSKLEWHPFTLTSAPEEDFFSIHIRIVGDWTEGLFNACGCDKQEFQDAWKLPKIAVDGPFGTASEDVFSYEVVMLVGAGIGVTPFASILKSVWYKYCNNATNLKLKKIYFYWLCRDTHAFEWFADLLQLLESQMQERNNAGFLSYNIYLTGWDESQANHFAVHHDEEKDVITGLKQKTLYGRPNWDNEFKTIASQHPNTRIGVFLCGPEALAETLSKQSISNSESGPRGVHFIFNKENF
Chain of Torsin-1A (Homo sapiens) (O14656 whole entry, looked up): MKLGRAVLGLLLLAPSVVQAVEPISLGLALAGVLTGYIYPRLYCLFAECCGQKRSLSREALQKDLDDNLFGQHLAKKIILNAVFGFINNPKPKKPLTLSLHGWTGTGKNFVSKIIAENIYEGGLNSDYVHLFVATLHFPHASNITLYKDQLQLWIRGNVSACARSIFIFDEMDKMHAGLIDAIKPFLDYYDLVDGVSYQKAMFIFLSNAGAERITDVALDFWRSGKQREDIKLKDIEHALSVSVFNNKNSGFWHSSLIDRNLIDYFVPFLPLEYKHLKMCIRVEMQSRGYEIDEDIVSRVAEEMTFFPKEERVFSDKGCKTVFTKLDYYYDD
Chain of NADPH oxidase 4 (Homo sapiens) (Q9NPH5 whole entry, looked up): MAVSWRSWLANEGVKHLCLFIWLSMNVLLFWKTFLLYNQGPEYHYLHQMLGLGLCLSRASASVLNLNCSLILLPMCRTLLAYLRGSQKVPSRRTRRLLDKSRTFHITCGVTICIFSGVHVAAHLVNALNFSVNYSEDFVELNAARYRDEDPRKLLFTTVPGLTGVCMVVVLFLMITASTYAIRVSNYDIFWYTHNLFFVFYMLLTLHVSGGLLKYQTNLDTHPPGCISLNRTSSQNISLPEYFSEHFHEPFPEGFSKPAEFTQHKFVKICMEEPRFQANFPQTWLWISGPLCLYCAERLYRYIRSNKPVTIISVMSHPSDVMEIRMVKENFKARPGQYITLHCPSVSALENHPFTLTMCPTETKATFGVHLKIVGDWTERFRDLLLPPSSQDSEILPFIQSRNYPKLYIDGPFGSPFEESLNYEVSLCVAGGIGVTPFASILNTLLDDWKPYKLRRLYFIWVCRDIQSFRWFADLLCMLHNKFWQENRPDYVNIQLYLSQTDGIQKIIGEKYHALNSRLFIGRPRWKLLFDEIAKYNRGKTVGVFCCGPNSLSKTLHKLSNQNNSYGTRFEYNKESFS
Chain of Streptavidin (Streptomyces avidinii) (P22629 whole entry, looked up): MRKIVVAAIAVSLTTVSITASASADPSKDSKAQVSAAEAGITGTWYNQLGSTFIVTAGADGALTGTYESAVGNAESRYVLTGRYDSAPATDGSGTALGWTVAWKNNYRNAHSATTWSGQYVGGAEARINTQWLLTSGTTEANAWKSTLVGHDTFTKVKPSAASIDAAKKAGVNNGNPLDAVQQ

Row | SMILES | composite z-score [1] | z-score [2] | z-score [3] | z-score [4] | z-score [5] | composite z-score [6] | composite z-score [7] | composite z-score (Torsin-1A (Homo sapiens) [8]) | composite z-score (Torsin-1A (Homo sapiens) [9]) | composite z-score [10] | z-score [11] | composite z-score [12] | z-score [13] | z-score [14] | z-score [15] | z-score [16] | z-score [17] | z-score [18] | z-score [19] | z-score [20]
1 | Cc1ccccc1C(O)C1C=CC2C(=O)N(c3ccccc3)C(=O)C2N1Nc1ccc(C#N)cc1 (stereo not given) | 0.51 | 0.466 (inactive) | -1.14 (inactive) | -0.133 (inactive) | 1.66 (inactive) | 2.17 | 0.816 | 0.261 | 1.58 | -0.442 | 0.307 (inactive) | 1.1 | 26 (active) | 14.9 (active) | 3.53 (inactive) | 1.81 (inactive) | -0.762 | -0.865 (inactive) | -4.92 (inactive) | -3.18
2 | Cc1ccc(N2C(=O)c3ccccc3[C@](C)(C(=O)NCC(C)C)[C@@H]2c2ccc(CO)cc2)nc1 | -0.116 | 0.985 (inactive) | -0.309 (inactive) | -0.0888 (inactive) | -0.002 (inactive) | -1.12 | -0.147 | -0.458 | -1.26 | -0.656 | -0.262 (inactive) | -0.147 | 1.84 (inactive) | 0.707 (inactive) | 1.26 (inactive) | 0.937 (inactive) | -0.0528 | 0.253 (inactive) | -0.657 (inactive) | -1.63
3 | Cc1ccc(S[C@]2(C(=O)NC(C)C)CC(=O)N(Cc3cc(C(F)(F)F)cc(C(F)(F)F)c3)[C@@H]2c2ccc(CO)cc2I)cc1 | -0.168 | -1.11 (inactive) | 0.381 (inactive) | -0.554 (inactive) | 1.28 (inactive) | -0.995 | -0.148 | 0.61 | 1.66 | -0.0174 | 0.191 (inactive) | -0.136 | 3.22 (inactive) | 0.504 (inactive) | -0.365 (inactive) | 0.132 (inactive) | -0.398 | 1.57 (inactive) | -1.07 (inactive) | 2.23
4 | COCCOC(=O)N1C(=O)[C@@]2(c3cc(C#CC4=CCCCC4)ccc31)[C@H](C(=O)NC[C@H](O)c1ccccc1)[C@H]1C(=O)O[C@H](c3ccccc3)[C@H](c3ccccc3)N1[C@@H]2c1ccc(OCCO)cc1 | 0.374 | -2.96 (inactive) | 0.329 (inactive) | 0.0776 (inactive) | 1.2 (inactive) | 0.855 | 0.0446 | 0.481 | 0.0642 | 2.05 | -0.999 (inactive) | 0.197 | 3.71 (inactive) | 2.15 (inactive) | -0.681 (inactive) | 1.05 (inactive) | 0.0766 | 1.54 (inactive) | 1.17 (inactive) | 1.59
5 | CC[C@@H]1C=C(C(=O)O)[C@H](c2ccccc2)N1S(=O)(=O)c1ccc([N+](=O)[O-])cc1 | -0.0781 | -0.979 (inactive) | -0.667 (inactive) | -0.873 (inactive) | 0.403 (inactive) | 0.698 | -0.128 | 0.802 | 0.717 | -0.335 | -3.21 (inactive) | -0.405 | 1.3 (inactive) | 1.01 (inactive) | 0.751 (inactive) | 1.15 (inactive) | -0.37 | 0.325 (inactive) | -0.0428 (inactive) | -0.526
6 | O=C1C2C=CC(C(O)Cc3ccccc3)N(Nc3ccc([N+](=O)[O-])cc3)C2C(=O)N1c1ccccc1 (stereo not given) | 0.331 | -0.219 (inactive) | -0.138 (inactive) | -1.33 (inactive) | -0.0492 (inactive) | 0.355 | 0.46 | 0.187 | 0.222 | -0.166 | -0.458 (inactive) | 0.769 | 3.94 (inactive) | 1.61 (inactive) | 0.371 (inactive) | 0.877 (inactive) | -0.521 | -1.1 (inactive) | -2.7 (inactive) | -1.64
7 | COC(=O)[C@@]1(Cc2ccc(OC)cc2)[C@H]2c3cc(C(=O)N(C)C)n(Cc4ccc(C)c(F)c4F)c3C[C@H]2CN1C(=O)c1ccccc1 | 0.109 | -1.49 (inactive) | -0.763 (inactive) | 1.53 (inactive) | 1.24 (inactive) | 0.569 | 0.0179 | -0.124 | -0.0724 | -1.09 | -1.37 (inactive) | 0.187 | 1.76 (inactive) | -0.0758 (inactive) | 0.571 (inactive) | 0.788 (inactive) | 0.0141 | -0.795 (inactive) | -0.522 (inactive) | 3.23
8 | COCCOC(=O)N1C(=O)[C@@]2(c3cc(C#CCCO)ccc31)[C@H](c1ccc(O)cc1)N1[C@H](c3ccccc3)[C@H](c3ccccc3)OC(=O)[C@H]1[C@@H]2C(=O)Nc1nc2ccccc2s1 | 0.607 | -2.49 (inactive) | -1.24 (inactive) | -1.7 (inactive) | -0.0062 (inactive) | 0.996 | -0.0062 | -0.0624 | 0.236 | 2.03 | 1.45 (inactive) | 0.345 | 2.22 (inactive) | 1.59 (inactive) | 0.577 (inactive) | 1.73 (inactive) | 0.897 | 0.928 (inactive) | -0.161 (inactive) | 1.21
9 | CCOC(=O)C1=CCC(c2cccc3ccccc23)N(S(=O)(=O)c2ccc(C)cc2)C1 (stereo not given) | 0.204 | -3.85 (inactive) | 0.00942 (inactive) | -0.826 (inactive) | -0.0663 (inactive) | 1.12 | 0.201 | 0.334 | 0.216 | -0.717 | -0.894 (inactive) | 0.071 | 1.49 (inactive) | 0.902 (inactive) | -1.54 (inactive) | 0.411 (inactive) | -0.415 | 1.42 (inactive) | 1.17 (inactive) | 1.49
